CYP2C9 inhib: blocks human cytochrome P450 2C9. P11712. CYP2C9 Supersomes, luciferin-H conversion, luminescence. inhibition, % at 5 µM. 96,000 tested, 20% active;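 active means blocking of liver enzyme CYP2C9 beyond about 50% at 5 µM, limit read from the data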
Target sequence (P11712 whole entry, looked up): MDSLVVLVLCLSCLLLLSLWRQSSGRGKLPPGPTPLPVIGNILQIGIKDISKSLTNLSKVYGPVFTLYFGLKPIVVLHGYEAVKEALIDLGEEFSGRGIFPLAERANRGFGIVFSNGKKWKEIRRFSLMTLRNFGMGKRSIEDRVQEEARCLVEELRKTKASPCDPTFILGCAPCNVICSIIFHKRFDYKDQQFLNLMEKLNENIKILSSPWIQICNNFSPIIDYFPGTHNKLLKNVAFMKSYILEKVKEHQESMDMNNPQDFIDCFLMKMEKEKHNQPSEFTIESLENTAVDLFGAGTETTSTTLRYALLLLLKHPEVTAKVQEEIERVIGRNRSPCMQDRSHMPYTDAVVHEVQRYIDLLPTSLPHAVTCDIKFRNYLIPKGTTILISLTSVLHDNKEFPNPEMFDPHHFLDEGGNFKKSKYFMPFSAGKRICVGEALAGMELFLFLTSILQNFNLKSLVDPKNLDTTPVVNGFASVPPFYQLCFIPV
CYP2C19 activ: increases human CYP2C19 enzyme activity; P33261; recombinant CYP2C19, luciferin-H EGE luminescence; stronger effect = higher value; 0 = fully inhibited enzyme, 1 = untreated enzyme; activation factor at 5 µM; 96,000 tested, under 10 active;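 active means activation factor of at least 2 at 5 µM in the primary screen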;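 further: 0 = wells with 2.5 mM tranylcypromine and 1 = vehicle-only wells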
Cav32 inh: human Cav3.2 channel inhibition, primary screen; O95180; Cav3.2-expressing cells, Fluo-4 calcium fluorescence FDSS; stronger effect = lower value; B-score at 10 µM; 100,000 tested, 4% active;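 active means single-dose well whose peak fluorescence ratio is a statistical outlier from its plate by either plate-standardised score or position-corrected B-score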
CYP2C9 act: CYP2C9 (human) activation; recombinant CYP2C9, luciferin-H conversion, luminescence; stronger effect = higher value; factor 1 = untreated enzyme, 0 = blocked; activation factor at 5 µM; 96,000 tested, 1.4% active;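 active means activation factor of 2 or more for CYP2C9 at a 5 µM dose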;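 further: 0 = sulfaphenazole-blocked wells and 1 = vehicle-only wells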
CYP2C19 inh: human CYP2C19 inhibition | CYP2C19 Supersomes, luciferin-H EGE luminescence, 30 min | AID 778 | P33261 | inhibition, % at 5 µM | 96,000 tested, 21% active;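 active means CYP2C19 inhibition above a set limit at 5 µM in the primary screen, cut at about 50% in these data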;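 further: plate controls were negative control wells for no effect and 2.5 mM tranylcypromine positive control for full effect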
Active calls of the source: *; . = no result shown. The list is not random: actives were taken first. Their share in the collection is about 27%.

SMILES	CYP2C9 inhib	CYP2C19 activ	Cav32 inh	CYP2C9 act	CYP2C19 inh
O=C(Oc1ccc2c(-c3ccccc3)cc(=O)oc2c1)C1CCCCC1	32	0.7	.	0.7	32
Cc1ccc(C2C3CN(C(C)C)CC=C3C(C#N)=C(N)C2(C#N)C#N)cc1 (configuration not stated)	45	0.8	.	0.5	23
CC(=O)Nc1nc2ccccc2n1CCOc1ccccc1Cl	13	0.4	0.08	0.9	60*
CCO[C@H]1OC(C(=O)NC2CC2)=C[C@@H](c2coc3ccccc3c2=O)[C@@H]1CCCO	.	.	0.65	.	.
Cc1ncc(CCl)c2c1OC(C)(C)OC2	.	.	2.4	.	.
Cc1ccc2c(c1)c(=O)c1c3n2CCN(C(=O)CCl)C3CC1 (configuration not stated)	41	1	.	0.6	-2
COc1ccc(-c2cc(=O)oc3cc(OCc4nn[nH]n4)ccc23)cc1	76*	0.7	0.035	0.2	31
CCC(C)c1ccc(-c2cc(C(=O)OCC(=O)Nc3cc(C)on3)c3ccccc3n2)cc1 (configuration not stated)	30	0.5	-0.9	0.7	51*
COc1ccc(OCC(=O)c2c(O)c3ccccc3oc2=O)cc1	78*	1.1	-2.4	0.2	-11
COc1cc(/C=C2\C(=O)ON=C2c2ccccc2)cc(OC)c1OC	-19	0.9	0.66	1.2	12
COC(=O)Cn1c(CN2CCOCC2)nc2c1c(=O)[nH]c(=O)n2C	-18	1.2	-0.32	1.2	-15
N=c1n(CCN2CCCCC2)c2ccccc2n1CC(O)c1ccc(Cl)c(Cl)c1 (configuration not stated)	82*	0.5	-2.6	0.2	50
CCCNC(=O)c1c(CSc2ccccc2)noc1C(=O)NCc1ccccc1	.	.	-0.23	.	.
O=c1nc(-c2ccccc2)c2cc(Cl)ccc2[nH]1	10	1.1	.	0.9	-8
CC(=O)Nc1ccc(S(=O)(=O)c2ccc(N)cc2)cc1N	-34	1	0.18	1.3	-5
O=c1cc2[nH]c3ccccc3c(=O)n2nc1-c1ccccc1	71*	0.6	0.85	0.3	37
CCOC(=O)C1=C(c2ccccc2)OC(N)=C(C#N)C1C1CCCCC1 (configuration not stated)	37	0.8	0.063	0.6	18
COc1ccccc1C(=O)NC(=Nc1nc2ccccc2o1)NC(=O)c1ccccc1OC	73*	0.3	-3	0.3	65*
CCN(CC)C(=O)CSc1nc2c(sc(=S)n2CC)c(=O)n1-c1ccccc1	34	0.6	0.16	0.7	36
CC(C)(C)c1cc(NCCCn2ccnc2)n2ncc(-c3ccc(Cl)cc3)c2n1	66*	0.9	-0.071	0.3	8
O=C(CSc1nnc(Cc2cccs2)n1Cc1ccco1)Nc1ccc(Cl)cc1Cl	62*	0.5	.	0.4	50
O=C(CCCNS(=O)(=O)c1cccs1)N1CCc2ccccc2C1	-62	0.4	0.4	1.6	55*
CCn1nccc1C(=O)Nc1ccc(Cl)cc1Cl	34	0.4	-0.38	0.7	63*
COc1cccc(C(C)NC(=O)Nc2cccc(C(F)(F)F)c2)c1 (configuration not stated)	46	0.3	-8.3*	0.5	67*
Cn1c(Cc2ccccc2)nnc1SCC(=O)N1CCCCC1	.	.	0.42	.	.
SMILES	CYP2C9 inhib	CYP2C19 activ	Cav32 inh	CYP2C9 act	CYP2C19 inh
c1ccc2nc(N3CCOCC3)cnc2c1	-5	1	.	1.1	0
CCNc1nc(C)nc2c1oc1ccccc12	-4	1	0.3	1	-3
COC(=O)C(Sc1nc(C)cc(C)c1C#N)c1ccccc1 (configuration not stated)	46	0.5	-1.4	0.5	54*
CCc1c(C)nc(N)n2c(SCC(=O)N3CCN(c4ccccc4F)CC3)nnc12	4	1	.	1	-4
CCC(OC(=O)c1cccs1)C(=O)NC1CCCCC1 (configuration not stated)	28	0.2	0.49	0.7	75*
S=C1SCN(Cc2ccccn2)CN1Cc1ccco1	13	0.8	0.17	0.9	20
Cc1snc(S(=O)(=O)/C(C#N)=N\Nc2ccccc2)c1C#N	92*	0.7	0.39	0.1	30
O=C(CS(=O)(=O)c1cn(Cc2ccc(Cl)cc2)c2ccccc12)N1CCCC1	70*	0.2	1.7	0.3	76*
Cc1cc(C)cc(N(CC(=O)NCC2CCCO2)C(=O)CCC(=O)Nc2cc(C)on2)c1 (configuration not stated)	26	0.9	0.17	0.7	8
C=C1CCN([C@H](C(=O)NCc2ccc(OC)cc2)C(C)C)S(=O)(=O)c2ccccc21	.	.	1	.	.
Cc1cc(C(=O)N2CCN(c3ncccn3)CC2)cs1	40	0.2	0.1	0.6	78*
O=C(CCSc1nc(-c2ccc3c(c2)OCO3)cc(C(F)(F)F)n1)NCc1ccco1	65*	0.3	-0.082	0.3	69*
